From PubChem BioAssay (EPA / NIEHS) come the findings set out here.

Inconclusive results are not listed. Calls of active or inactive are those of the source. How the source made its calls: active means hit-call score of the fitted dose curve at least 0.9, where 1 is the maximum; inconclusive means response in the unintended direction; inactive means score below 0.9.

For assay [1], the target named is human Serotonin, 5-Hydroxytryptamine Receptor 7 (5HT7), HTR7 (gene 3363) (UniProt P34969). Description: NVS_GPCR_h5HT7: NovaScreen (NVS) G Protein-Coupled Receptor Assay for human Serotonin, 5-Hydroxytryptamine Receptor 7 (5HT7) (AID 2283255).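 Further: hits reduce specific radioligand binding relative to DMSO.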 In outline:
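Filter-bound radioactivity counted after 1 h, with loss of specific radioligand binding fitted against DMSO. Membrane protein came from CHO cells expressing human 5HT7. Chemicals were tested first at 25 uM in duplicate, then in concentration series if active.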

Assay [2] deals with human Neuropeptide Receptor Y1 (NPY1), NPY1R (gene 4886) (UniProt P25929). As to the kind of experiment: NVS_GPCR_hNPY1: NovaScreen (NVS) G Protein-Coupled Receptor Assay for human Neuropeptide Receptor Y1 (NPY1) (AID 2283276). In a few lines: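 Displacement of specific radioligand from NPY1 receptor of SK-N-MC origin, read by filtration and scintillation after 1 h. Compounds first tested at 25 uM in duplicate, then actives in concentration series; signal loss relative to DMSO.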
Chain of human Neuropeptide Receptor Y1 (NPY1), NPY1R (gene 4886) (P25929 whole entry, looked up): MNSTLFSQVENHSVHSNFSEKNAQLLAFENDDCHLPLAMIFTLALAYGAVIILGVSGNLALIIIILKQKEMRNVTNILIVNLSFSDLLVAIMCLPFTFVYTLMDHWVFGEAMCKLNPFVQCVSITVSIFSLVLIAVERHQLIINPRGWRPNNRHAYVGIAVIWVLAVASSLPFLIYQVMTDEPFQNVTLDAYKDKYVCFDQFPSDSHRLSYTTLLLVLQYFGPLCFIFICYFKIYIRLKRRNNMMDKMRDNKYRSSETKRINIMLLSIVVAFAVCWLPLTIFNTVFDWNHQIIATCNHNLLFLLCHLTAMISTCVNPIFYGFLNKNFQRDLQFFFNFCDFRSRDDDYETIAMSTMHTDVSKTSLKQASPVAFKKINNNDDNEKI

The test system of assay [3] is 5-hydroxytryptamine receptor 2C (pig). Description: NVS_GPCR_p5HT2C: NovaScreen (NVS) G Protein-Coupled Receptor Assay for pig Serotonin, 5-Hydroxytryptamine Receptor 2C (5HT2C) (AID 2283288). In outline:
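Radioligand displacement on membranes from pig choroid plexus, detected by filter scintillation counting after 1 h. Tested first at a single 25 uM in duplicate, then in concentration-response for actives; DMSO served as baseline.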

Chain of human Serotonin, 5-Hydroxytryptamine Receptor 7 (5HT7), HTR7 (gene 3363) (P34969 whole entry, looked up): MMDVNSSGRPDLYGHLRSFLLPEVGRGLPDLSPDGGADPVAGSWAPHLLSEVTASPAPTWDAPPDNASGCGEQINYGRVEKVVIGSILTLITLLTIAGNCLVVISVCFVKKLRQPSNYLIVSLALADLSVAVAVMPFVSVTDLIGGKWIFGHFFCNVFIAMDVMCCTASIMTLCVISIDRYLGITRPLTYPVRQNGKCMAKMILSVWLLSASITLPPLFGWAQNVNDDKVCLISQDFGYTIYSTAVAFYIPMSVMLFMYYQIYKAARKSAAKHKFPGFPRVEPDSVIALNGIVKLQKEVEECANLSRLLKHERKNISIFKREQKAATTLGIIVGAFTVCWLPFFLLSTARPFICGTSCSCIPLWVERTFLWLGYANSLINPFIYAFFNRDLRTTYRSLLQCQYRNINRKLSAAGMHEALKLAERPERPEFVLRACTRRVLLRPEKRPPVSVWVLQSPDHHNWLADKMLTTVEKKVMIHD

Turning to `C1CNCCN1`, the result in assay [1] and in assay [2] was inactive.

Consider `Cc1ccc([N+](=O)[O-])cc1N`, for which the outcome in assay [3] was inactive.
